From the supplement of paper PMC8728848
The full list was thinned out, with the strongest signals kept by preference.

Columns and labels:
Experiment in all cases: glycan array binding signal (z-score within array); higher = stronger binding
Conditions in all cases: glycan notation: IUPAC condensed, linker removed
[1] = target: Fuc(a1-2)Gal(b1-3)GalNAc(b1-3)Gal
In short: (§1)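 From the Consortium for Functional Glycomics database, 3228 arrays were curated, keeping only those whose protein sequence was available. Binding is given as a within-array Z-score averaged across arrays sharing a protein sequence and across linkers. Negative Z-scores can be read as non-binding.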

[2] = target: Fuc(a1-2)Gal(b1-3)[Fuc(a1-4)]GlcNAc(b1-3)[Fuc(a1-3)[Gal(b1-4)]GlcNAc(b1-6)]Gal(b1-4)Glc
In short: as §1

[3] = target: Fuc(a1-2)Gal(b1-4)GlcNAc(b1-2)Man
In short: as §1

[4] = target: Fuc(a1-2)Gal(b1-4)[Fuc(a1-3)]GlcNAc(b1-3)GalNAc
In short: as §1

[5] = target: Fuc(a1-2)Gal(b1-4)[Fuc(a1-3)]GlcNAc(b1-3)[Neu5Ac(a2-6)Gal(b1-4)GlcNAc(b1-6)]Gal(b1-4)Glc
In short: as §1

[6] = target: Fuc(a1-2)[Gal(a1-3)]Gal(b1-4)Glc
In short: as §1

[7] = target: Fuc(a1-2)[Gal(a1-3)]Gal(b1-4)[Fuc(a1-3)]GlcNAc
In short: as §1

[8] = target: Fuc(a1-2)[Gal(a1-4)]Gal(b1-4)GlcNAc
In short: as §1

[9] = target: Fuc(a1-2)[GalNAc(a1-4)]Gal(b1-4)GlcNAc
In short: as §1

[10] = target: Fuc(a1-3)[Gal(b1-4)]GlcNAc
In short: as §1

[11] = target: Fuc(a1-3)[Gal(b1-4)]GlcNAc(b1-2)Man
In short: as §1

[12] = target: Fuc(a1-3)[Gal(b1-4)]GlcNAc(b1-3)Gal(b1-4)[Fuc(a1-3)]GlcNAc(b1-3)Gal(b1-4)[Fuc(a1-3)]GlcNAc
In short: as §1

[13] = target: Fuc(a1-3)[Gal3S(b1-4)]GlcNAc
In short: as §1

[14] = target: Gal(a1-3)Gal(b1-3)GlcNAc(b1-6)GalNAc
In short: as §1

[15] = target: Gal(a1-3)Gal(b1-4)GlcNAc(b1-2)Man
In short: as §1

[16] = target: Gal(a1-3)Gal(b1-4)GlcNAc(b1-2)Man(a1-3)[Gal(a1-3)Gal(b1-4)GlcNAc(b1-2)Man(a1-6)]Man(b1-4)GlcNAc(b1-4)GlcNAc
In short: as §1

[17] = target: Gal(a1-3)Gal(b1-4)GlcNAc(b1-3)GalNAc
In short: as §1

[18] = target: Gal(a1-3)[Gal(a1-4)]Gal(b1-4)GlcNAc
In short: as §1

[19] = target: Gal(a1-4)Gal(b1-3)GlcNAc(b1-2)Man(a1-3)[Gal(a1-4)Gal(b1-3)GlcNAc(b1-2)Man(a1-6)]Man(b1-4)GlcNAc(b1-4)GlcNAc
In short: as §1

Gal(a1-4)Gal(b1-4)Glc = target: Gal(a1-4)Gal(b1-4)Glc
In short: as §1

Gal(a1-4)Gal(b1-4)GlcNAc = target: Gal(a1-4)Gal(b1-4)GlcNAc
In short: as §1

[20] = target: Gal(a1-4)Gal(b1-4)GlcNAc(b1-2)Man(a1-3)[Gal(a1-4)Gal(b1-4)GlcNAc(b1-2)Man(a1-6)]Man(b1-4)GlcNAc(b1-4)GlcNAc
In short: as §1

Gal(a1-4)GlcNAc = target: Gal(a1-4)GlcNAc
In short: as §1

Gal(a1-6)Glc = target: Gal(a1-6)Glc
In short: as §1

Gal(b1-2)Gal = target: Gal(b1-2)Gal
In short: as §1

[21] = target: Gal(b1-3)GalNAc(a1-3)[Fuc(a1-2)]Gal(b1-4)GlcNAc
In short: as §1

[22] = target: Gal(b1-3)GlcNAc(b1-3)Gal(b1-4)GlcNAc
In short: as §1

[23] = target: Gal(b1-3)GlcNAc(b1-6)Gal(b1-4)GlcNAc
In short: as §1

[24] = target: Gal(b1-3)GlcNAc(b1-6)[Gal(b1-3)]GalNAc
In short: as §1

Gal(b1-4)Glc6S = target: Gal(b1-4)Glc6S
In short: as §1

B1: Epa13 (Candida glabrata) (protein)
chain: MGSSHHHHHHSSGLVPRGSHMASDSSENGYAHGCSPSIRAKLKPGLSMEIYSYALRPTDDHCWDSAYLDPMFPRTGYLTHKLLGKAEGIIGPLNFLAKNPACIPAVSTLPLAFHFPKPFTITNFTMLLYGYLSPKKTGKYTFKLLADDLLLMNFGADNAFDCCSHDATKDNIGEYVAYSVWPGVNKNVTVYLESGIYYPLRLFFNNRDAIAQLDFAYYFNDSPIRQTDFSGMFFSIPDSVKCPANI
In the case of B1, the “glycan array binding signal (z-score)” value [1] is reported as 0.112, the “glycan array binding signal (z-score)” value [2] is reported as -0.604 and the “glycan array binding signal (z-score)” value [3] is reported as 0.385. For the same binder, the “glycan array binding signal (z-score)” value [4] was 2.14, the “glycan array binding signal (z-score)” value [5] was -0.526 and the “glycan array binding signal (z-score)” value [6] was -0.047. The “glycan array binding signal (z-score)” value [7] was 0.02, the “glycan array binding signal (z-score)” value [8] was 9.27 and the “glycan array binding signal (z-score)” value [9] was -0.453. The “glycan array binding signal (z-score)” value [10] was -0.454, the “glycan array binding signal (z-score)” value [11] was -0.124 and the “glycan array binding signal (z-score)” value [12] was -0.429. The “glycan array binding signal (z-score)” value [13] was -0.351, the “glycan array binding signal (z-score)” value [14] was 1.13 and the “glycan array binding signal (z-score)” value [15] was 0.125. The “glycan array binding signal (z-score)” value [16] was 4.93, the “glycan array binding signal (z-score)” value [17] was 0.561 and the “glycan array binding signal (z-score)” value [18] was 1.47. The “glycan array binding signal (z-score)” value [19] was 4.04, the “glycan array binding signal (z-score)” value (Gal(a1-4)Gal(b1-4)Glc) was 3.52 and the “glycan array binding signal (z-score)” value (Gal(a1-4)Gal(b1-4)GlcNAc) was 4.15. For the same binder, the “glycan array binding signal (z-score)” value [20] was 5.18, the “glycan array binding signal (z-score)” value (Gal(a1-4)GlcNAc) was 7.08 and the “glycan array binding signal (z-score)” value (Gal(a1-6)Glc) was 13.2. The “glycan array binding signal (z-score)” value (Gal(b1-2)Gal) was 4.04, the “glycan array binding signal (z-score)” value [21] was -0.314 and the “glycan array binding signal (z-score)” value [22] was -0.418. The “glycan array binding signal (z-score)” value [23] was -0.113, the “glycan array binding signal (z-score)” value [24] was -0.014 and the “glycan array binding signal (z-score)” value (Gal(b1-4)Glc6S) was 0.255.
